Measured values taken from publication PMC7862700, “An all-to-all approach to the identification of sequence-specific readers for epigenetic DNA modifications on cytosine”.

Experiments:
Assay in all cases: DAPPL (digital affinity profiling via proximity ligation, sequencing); 10 mM Tris-HCl pH 7.5, 50 mM NaCl, 1 mM DTT, 4% glycerol, room temperature, 30 min; GST-TFs on glutathione beads, 16-mer random dsDNA library, 0.1% formaldehyde crosslink after washing; high values mean tight binding
FEV = target: T1, FEV (Homo sapiens, UniProt Q99581 1-238); settings: protein: recombinant; tags: N-terminal GST; dsDNA, one strand shown
T1 sequence: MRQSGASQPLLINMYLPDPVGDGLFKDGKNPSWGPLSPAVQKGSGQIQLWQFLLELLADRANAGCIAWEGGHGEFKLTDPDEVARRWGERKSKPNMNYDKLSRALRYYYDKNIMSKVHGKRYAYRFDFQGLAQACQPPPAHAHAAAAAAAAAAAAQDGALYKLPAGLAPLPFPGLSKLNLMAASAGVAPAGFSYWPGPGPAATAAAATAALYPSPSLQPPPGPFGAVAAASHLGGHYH
In short: (§1)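 Beads coated with glutathione captured GST-fused human transcription factors that had been expressed in yeast, and the factors were then given DNA barcodes and pooled with a tag-only sample. The pools were incubated with 200 nmole of a random double-stranded 16-mer DNA library in Tris/NaCl/DTT/glycerol buffer for 30 min at room temperature, washed, crosslinked with 0.1% formaldehyde and proximity-ligated with BsaI/T4 ligase at 37 °C for 1 h. PCR amplification and Illumina NextSeq500 sequencing came last. Binding signal is each hexamer's read frequency for a factor divided by its frequency for the tag-only sample.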

ETV5 = ETV5 (Homo sapiens, UniProt P41161 1-510); settings: protein: recombinant; tags: N-terminal GST; dsDNA, one strand shown
In short: as §1

HSF1 = HSF1 (Homo sapiens, UniProt Q00613 1-529); settings: protein: recombinant; tags: N-terminal GST; chain copies: 3; dsDNA, one strand shown
In short: as §1

SPIC = target: T2, SPIC (Homo sapiens, UniProt Q8N5J4 1-248); settings: protein: recombinant; tags: N-terminal GST; dsDNA, one strand shown
T2 sequence: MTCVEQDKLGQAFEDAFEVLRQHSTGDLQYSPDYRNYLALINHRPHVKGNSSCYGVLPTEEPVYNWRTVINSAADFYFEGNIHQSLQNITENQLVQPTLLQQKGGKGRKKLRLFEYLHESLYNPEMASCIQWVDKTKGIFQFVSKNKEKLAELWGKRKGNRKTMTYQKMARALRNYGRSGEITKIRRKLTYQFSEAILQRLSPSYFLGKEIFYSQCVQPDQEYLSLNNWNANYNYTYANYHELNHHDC
In short: as §1

ELF4 = ELF4 (Homo sapiens, UniProt Q99607 1-663); settings: protein: recombinant; tags: N-terminal GST; dsDNA, one strand shown
In short: as §1

ELK4 = target: T3, ELK4 (Homo sapiens, UniProt P28324-2 1-405); settings: protein: recombinant; tags: N-terminal GST; dsDNA, one strand shown
T3 sequence: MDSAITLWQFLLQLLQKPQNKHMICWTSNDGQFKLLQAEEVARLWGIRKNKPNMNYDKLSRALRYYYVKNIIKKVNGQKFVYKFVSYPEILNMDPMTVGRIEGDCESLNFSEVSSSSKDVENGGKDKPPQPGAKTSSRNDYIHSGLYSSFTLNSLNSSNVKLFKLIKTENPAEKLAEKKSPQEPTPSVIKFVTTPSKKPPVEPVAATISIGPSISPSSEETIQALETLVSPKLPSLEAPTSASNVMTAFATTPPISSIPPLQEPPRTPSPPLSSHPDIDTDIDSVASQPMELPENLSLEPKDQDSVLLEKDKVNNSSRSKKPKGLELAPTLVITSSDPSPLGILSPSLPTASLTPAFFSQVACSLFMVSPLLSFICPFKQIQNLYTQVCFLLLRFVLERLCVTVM
In short: as §1

ETV2 = target: T4, ETV2 (Homo sapiens, UniProt O00321 1-342); settings: protein: recombinant; tags: N-terminal GST; dsDNA, one strand shown
T4 sequence: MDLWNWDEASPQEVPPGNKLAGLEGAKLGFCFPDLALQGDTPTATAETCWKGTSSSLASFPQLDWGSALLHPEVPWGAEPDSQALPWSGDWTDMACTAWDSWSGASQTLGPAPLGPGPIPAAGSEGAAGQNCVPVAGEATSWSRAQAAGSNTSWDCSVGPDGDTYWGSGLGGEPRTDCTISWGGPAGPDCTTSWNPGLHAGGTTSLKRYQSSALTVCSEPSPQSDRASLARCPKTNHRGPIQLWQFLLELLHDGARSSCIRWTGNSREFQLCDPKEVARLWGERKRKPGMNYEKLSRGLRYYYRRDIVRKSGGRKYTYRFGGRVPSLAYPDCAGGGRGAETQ
In short: as §1

ELF3 = target: T5, ELF3 (Homo sapiens, UniProt P78545 1-371); settings: protein: recombinant; tags: N-terminal GST; dsDNA, one strand shown
T5 sequence: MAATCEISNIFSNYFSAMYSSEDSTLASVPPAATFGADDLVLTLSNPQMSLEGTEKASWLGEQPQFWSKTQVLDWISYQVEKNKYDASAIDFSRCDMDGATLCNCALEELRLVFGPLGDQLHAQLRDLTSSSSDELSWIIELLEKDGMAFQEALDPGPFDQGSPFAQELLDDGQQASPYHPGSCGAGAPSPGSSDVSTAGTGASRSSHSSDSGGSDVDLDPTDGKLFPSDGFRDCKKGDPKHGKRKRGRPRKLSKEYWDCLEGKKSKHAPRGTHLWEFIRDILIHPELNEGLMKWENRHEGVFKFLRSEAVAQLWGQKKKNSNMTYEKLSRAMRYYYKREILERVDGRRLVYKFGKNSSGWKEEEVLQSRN
In short: as §1

CRX = CRX (Homo sapiens, UniProt O43186 1-299); settings: protein: recombinant; tags: N-terminal GST; dsDNA, one strand shown
In short: as §1

ETV1 = ETV1 (Homo sapiens, UniProt P50549 1-477); settings: protein: recombinant; tags: N-terminal GST; dsDNA, one strand shown
In short: as §1

ERF = target: T6, ERF (Homo sapiens, UniProt P50548 1-548); settings: protein: recombinant; tags: N-terminal GST; dsDNA, one strand shown
T6 sequence: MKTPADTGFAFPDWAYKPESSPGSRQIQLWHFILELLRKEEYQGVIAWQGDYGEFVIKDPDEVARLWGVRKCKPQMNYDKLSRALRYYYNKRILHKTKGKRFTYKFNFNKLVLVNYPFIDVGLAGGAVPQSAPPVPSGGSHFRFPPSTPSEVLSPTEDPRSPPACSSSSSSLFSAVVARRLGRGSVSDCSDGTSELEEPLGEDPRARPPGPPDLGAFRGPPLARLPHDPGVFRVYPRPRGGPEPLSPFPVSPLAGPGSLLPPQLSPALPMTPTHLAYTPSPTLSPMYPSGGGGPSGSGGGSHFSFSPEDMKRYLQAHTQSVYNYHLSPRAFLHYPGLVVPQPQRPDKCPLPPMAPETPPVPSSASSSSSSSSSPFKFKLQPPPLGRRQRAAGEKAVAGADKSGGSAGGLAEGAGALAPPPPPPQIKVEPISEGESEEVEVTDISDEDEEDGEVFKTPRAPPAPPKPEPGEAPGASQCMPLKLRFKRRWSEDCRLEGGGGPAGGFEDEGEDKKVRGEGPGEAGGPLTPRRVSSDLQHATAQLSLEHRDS
In short: as §1

ETV3L = target: T7, ETV3L (Homo sapiens, UniProt Q6ZN32 1-361); settings: protein: recombinant; tags: N-terminal GST; dsDNA, one strand shown
T7 sequence: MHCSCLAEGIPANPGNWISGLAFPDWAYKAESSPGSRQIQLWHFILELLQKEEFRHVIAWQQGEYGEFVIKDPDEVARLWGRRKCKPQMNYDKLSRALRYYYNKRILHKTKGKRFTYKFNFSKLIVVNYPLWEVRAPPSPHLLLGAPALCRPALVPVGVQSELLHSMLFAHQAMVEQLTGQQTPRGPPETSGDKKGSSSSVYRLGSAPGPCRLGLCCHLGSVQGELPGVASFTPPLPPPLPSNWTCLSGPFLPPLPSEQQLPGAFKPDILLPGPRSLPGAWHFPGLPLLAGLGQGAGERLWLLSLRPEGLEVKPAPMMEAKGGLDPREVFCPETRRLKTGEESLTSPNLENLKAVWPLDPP
In short: as §1

ETS2 = target: T8, ETS2 (Homo sapiens, UniProt P15036 1-469); settings: protein: recombinant; tags: N-terminal GST; dsDNA, one strand shown
T8 sequence: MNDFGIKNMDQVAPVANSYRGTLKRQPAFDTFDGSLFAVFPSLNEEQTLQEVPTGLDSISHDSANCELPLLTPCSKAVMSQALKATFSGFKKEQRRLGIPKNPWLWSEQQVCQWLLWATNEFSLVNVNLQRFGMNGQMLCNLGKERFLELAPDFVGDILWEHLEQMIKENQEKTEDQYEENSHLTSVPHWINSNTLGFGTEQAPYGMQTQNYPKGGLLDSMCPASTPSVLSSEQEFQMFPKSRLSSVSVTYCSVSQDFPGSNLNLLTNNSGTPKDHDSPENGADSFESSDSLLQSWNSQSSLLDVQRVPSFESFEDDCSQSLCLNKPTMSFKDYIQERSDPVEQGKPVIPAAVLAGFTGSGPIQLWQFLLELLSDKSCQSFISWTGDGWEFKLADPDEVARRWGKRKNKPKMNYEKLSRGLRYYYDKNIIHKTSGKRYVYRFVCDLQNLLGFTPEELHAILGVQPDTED
In short: as §1

SPDEF = target: T9, SPDEF (Homo sapiens, UniProt O95238 1-335); settings: protein: recombinant; tags: N-terminal GST; dsDNA, one strand shown
T9 sequence: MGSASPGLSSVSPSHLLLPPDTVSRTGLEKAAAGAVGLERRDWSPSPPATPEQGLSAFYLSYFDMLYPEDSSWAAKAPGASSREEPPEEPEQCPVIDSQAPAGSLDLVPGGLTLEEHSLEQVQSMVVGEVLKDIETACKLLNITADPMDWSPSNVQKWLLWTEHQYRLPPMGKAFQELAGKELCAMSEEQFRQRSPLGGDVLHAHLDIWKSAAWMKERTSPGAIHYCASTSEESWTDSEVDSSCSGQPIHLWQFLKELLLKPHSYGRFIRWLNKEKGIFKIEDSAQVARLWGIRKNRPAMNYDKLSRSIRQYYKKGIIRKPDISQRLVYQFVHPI
In short: as §1

ETV7 = target: T10, ETV7 (Homo sapiens, UniProt Q9Y603 1-341); settings: protein: recombinant; tags: N-terminal GST; dsDNA, one strand shown
T10 sequence: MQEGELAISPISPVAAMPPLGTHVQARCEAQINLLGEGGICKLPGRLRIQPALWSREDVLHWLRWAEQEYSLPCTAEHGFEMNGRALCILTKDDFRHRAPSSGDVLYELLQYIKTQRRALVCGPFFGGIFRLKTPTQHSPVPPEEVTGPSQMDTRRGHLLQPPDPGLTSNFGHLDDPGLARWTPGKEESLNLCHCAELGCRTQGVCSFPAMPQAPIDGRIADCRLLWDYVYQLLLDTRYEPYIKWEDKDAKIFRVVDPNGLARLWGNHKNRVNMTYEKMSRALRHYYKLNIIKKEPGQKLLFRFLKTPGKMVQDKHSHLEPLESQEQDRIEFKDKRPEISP
In short: as §1

ELF5 = target: T11, ELF5 (Homo sapiens, UniProt Q9UKW6-2 1-255); settings: protein: recombinant; tags: N-terminal GST; dsDNA, one strand shown
T11 sequence: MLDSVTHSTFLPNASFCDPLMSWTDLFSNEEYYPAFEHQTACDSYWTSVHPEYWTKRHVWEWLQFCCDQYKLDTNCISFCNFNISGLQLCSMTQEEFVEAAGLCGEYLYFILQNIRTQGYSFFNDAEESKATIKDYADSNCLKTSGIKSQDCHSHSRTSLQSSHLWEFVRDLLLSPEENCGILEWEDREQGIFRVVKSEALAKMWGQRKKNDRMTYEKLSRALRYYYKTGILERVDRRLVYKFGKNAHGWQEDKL
In short: as §1

ETV3 = target: T12, ETV3 (Homo sapiens, UniProt P41162-2 1-143); settings: protein: recombinant; tags: N-terminal GST; dsDNA, one strand shown
T12 sequence: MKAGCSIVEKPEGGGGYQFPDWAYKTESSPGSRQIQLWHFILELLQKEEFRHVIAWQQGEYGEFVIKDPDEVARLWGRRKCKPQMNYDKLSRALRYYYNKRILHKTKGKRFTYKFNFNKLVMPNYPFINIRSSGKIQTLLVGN
In short: as §1

ETV6 = ETV6 (Homo sapiens, UniProt P41212 1-452); settings: protein: recombinant; tags: N-terminal GST; dsDNA, one strand shown
In short: as §1

HSF1, sequence (Q00613 whole entry): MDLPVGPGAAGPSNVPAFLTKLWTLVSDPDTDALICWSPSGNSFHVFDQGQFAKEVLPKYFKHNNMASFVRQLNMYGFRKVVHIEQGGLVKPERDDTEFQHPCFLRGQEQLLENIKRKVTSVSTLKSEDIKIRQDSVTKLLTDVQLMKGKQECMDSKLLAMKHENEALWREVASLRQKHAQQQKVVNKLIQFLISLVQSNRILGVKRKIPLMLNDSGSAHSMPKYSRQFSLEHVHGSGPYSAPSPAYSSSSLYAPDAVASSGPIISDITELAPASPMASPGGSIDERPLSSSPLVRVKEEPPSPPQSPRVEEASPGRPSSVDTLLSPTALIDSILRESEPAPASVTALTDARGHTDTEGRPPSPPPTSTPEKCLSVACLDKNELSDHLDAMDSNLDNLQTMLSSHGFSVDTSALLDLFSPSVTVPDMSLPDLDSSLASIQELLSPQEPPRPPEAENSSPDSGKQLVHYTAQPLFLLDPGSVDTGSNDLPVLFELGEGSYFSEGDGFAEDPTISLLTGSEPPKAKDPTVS
ETV6, sequence (P41212 whole entry): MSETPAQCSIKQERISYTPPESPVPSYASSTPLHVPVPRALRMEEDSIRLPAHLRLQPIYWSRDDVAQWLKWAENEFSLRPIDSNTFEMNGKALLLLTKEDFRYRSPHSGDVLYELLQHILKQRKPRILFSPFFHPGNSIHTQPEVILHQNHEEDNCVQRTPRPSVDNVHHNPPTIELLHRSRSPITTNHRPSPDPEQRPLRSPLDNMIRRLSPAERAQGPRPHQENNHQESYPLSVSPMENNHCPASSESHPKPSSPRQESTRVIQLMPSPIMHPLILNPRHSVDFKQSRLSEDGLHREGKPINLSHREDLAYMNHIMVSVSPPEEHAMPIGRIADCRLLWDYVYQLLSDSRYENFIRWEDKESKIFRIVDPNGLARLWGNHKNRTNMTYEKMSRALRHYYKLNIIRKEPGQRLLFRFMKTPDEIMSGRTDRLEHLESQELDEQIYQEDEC
CRX, sequence (O43186 whole entry): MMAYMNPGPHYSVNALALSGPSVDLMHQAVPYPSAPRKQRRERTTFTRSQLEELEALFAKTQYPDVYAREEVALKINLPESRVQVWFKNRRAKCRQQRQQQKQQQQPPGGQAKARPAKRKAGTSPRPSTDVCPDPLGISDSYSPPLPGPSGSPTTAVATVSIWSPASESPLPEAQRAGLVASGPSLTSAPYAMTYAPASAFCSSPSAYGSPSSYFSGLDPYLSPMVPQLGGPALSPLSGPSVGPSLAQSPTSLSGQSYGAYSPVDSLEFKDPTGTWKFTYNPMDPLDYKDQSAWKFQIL
ELF4, sequence (Q99607 whole entry): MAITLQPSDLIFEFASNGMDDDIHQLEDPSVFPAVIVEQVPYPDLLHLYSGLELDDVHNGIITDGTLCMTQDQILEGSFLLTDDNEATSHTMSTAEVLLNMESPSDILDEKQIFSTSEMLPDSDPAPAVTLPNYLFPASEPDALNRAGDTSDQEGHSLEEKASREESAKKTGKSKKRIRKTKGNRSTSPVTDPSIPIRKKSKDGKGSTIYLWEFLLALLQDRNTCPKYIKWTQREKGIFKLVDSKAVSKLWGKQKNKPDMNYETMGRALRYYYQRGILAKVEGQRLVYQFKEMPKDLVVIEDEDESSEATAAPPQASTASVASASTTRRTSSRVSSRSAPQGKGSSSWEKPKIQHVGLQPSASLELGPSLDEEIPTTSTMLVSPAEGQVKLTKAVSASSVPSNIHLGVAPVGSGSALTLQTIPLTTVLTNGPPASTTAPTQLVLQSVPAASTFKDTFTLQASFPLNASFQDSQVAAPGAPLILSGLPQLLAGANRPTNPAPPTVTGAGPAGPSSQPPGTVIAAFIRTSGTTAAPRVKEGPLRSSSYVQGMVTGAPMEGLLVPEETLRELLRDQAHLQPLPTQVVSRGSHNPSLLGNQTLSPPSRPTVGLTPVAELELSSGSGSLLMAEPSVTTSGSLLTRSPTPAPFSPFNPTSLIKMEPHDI
ETV1, sequence (P50549 whole entry): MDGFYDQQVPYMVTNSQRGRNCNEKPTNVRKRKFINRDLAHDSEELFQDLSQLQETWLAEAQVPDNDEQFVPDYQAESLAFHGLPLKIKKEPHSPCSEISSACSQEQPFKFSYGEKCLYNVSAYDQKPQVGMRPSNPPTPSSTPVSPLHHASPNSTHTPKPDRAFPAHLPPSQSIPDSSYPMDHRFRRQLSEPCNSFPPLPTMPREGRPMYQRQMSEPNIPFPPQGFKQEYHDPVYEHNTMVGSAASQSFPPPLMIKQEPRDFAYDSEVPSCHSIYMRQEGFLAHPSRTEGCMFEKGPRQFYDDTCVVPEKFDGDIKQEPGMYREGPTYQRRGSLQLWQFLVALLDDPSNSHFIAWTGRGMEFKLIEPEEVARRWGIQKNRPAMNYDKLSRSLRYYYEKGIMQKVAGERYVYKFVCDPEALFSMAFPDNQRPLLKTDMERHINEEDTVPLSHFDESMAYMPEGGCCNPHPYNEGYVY
ETV5, sequence (P41161 whole entry): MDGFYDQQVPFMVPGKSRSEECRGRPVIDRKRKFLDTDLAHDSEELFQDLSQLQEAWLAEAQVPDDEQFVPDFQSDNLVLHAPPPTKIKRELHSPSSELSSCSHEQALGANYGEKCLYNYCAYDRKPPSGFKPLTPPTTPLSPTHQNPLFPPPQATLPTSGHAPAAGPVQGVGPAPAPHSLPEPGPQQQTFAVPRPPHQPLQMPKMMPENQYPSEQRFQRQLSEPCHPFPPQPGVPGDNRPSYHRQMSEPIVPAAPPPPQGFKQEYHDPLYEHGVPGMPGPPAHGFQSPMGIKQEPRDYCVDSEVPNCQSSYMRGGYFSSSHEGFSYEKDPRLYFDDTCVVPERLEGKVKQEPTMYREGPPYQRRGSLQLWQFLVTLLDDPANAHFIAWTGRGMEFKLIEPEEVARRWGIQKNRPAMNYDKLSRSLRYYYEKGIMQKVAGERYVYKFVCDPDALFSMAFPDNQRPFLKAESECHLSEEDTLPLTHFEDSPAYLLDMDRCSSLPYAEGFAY

Question: CGAAAG was tested. Which binding signal (FEV) did it give?
Answer: Its binding signal is 1.04 fold enrichment (6-mer frequency, TF over GST control).

Question: And the binding signal (ETV5)?
Answer: The binding signal was 1.1 fold enrichment (6-mer frequency, TF over GST control).

Question: What about the binding signal (HSF1) of the same sequence?
Answer: The binding signal was 1.81 fold enrichment (6-mer frequency, TF over GST control).

Question: What about the binding signal (SPIC) of the same sequence?
Answer: Its binding signal is 1.03 fold enrichment (6-mer frequency, TF over GST control).

Question: What about the binding signal (ELF4) of the same sequence?
Answer: Its binding signal is 1.06 fold enrichment (6-mer frequency, TF over GST control).

Question: What about the binding signal (ELK4) of the same sequence?
Answer: Its binding signal is 1.09 fold enrichment (6-mer frequency, TF over GST control).

Question: And the binding signal (ETV2)?
Answer: Its binding signal is 1.13 fold enrichment (6-mer frequency, TF over GST control).

Question: And the binding signal (ELF3)?
Answer: Its binding signal is 1.21 fold enrichment (6-mer frequency, TF over GST control).

Question: What about the binding signal (CRX) of the same sequence?
Answer: Its binding signal is 1.11 fold enrichment (6-mer frequency, TF over GST control).

Question: And the binding signal (ETV1)?
Answer: The binding signal was 1.01 fold enrichment (6-mer frequency, TF over GST control).

Question: What about the binding signal (ERF) of the same sequence?
Answer: Its binding signal is 1.11 fold enrichment (6-mer frequency, TF over GST control).

Question: And the binding signal (ETV3L)?
Answer: The binding signal was 1.05 fold enrichment (6-mer frequency, TF over GST control).

Question: And the binding signal (ETS2)?
Answer: The binding signal was 1.11 fold enrichment (6-mer frequency, TF over GST control).

Question: What about the binding signal (SPDEF) of the same sequence?
Answer: The binding signal was 1.07 fold enrichment (6-mer frequency, TF over GST control).

Question: What about the binding signal (ETV7) of the same sequence?
Answer: Its binding signal is 1.19 fold enrichment (6-mer frequency, TF over GST control).

Question: What about the binding signal (ELF5) of the same sequence?
Answer: Its binding signal is 1 fold enrichment (6-mer frequency, TF over GST control).

Question: What about the binding signal (ETV3) of the same sequence?
Answer: Its binding signal is 1.02 fold enrichment (6-mer frequency, TF over GST control).

Question: What about the binding signal (ETV6) of the same sequence?
Answer: Its binding signal is 1.02 fold enrichment (6-mer frequency, TF over GST control).
